From PubChem BioAssay (Tox21)
Records with an inconclusive call do not appear. Calls of active or inactive are those of the source. Unless noted, calls follow the shape of the dose curve; as a rule, active = well fitted curve in the direction sought with a large enough effect in the repeat runs; inconclusive = weak or mixed curves; inactive = no such curve, though single readings can be large; an effect the other way counts as inactive or inconclusive.

Experiments:
[1] = qHTS assay to identify small molecule agonists of H2AX (AID 1224845; active = well fitted activation curve with a large enough effect in the signal ratio in the repeat runs, not every such curve was filed as active; the % refers to the signal ratio)
Outline: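 Wild-type CHO-K1 cells plated overnight, then exposed 3 hr at 37C to compounds at 15 concentrations (0.76% DMSO). Lysed, then HTRF anti-pH2AX(S139)-cryptate/anti-H2AX-d2 detection after 24 hr at room temperature; emissions 665 and 620 nm.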

[2] = qHTS assay to identify small molecule agonists of H2AX - cell viability counter screen (AID 1224847; calls by dose curve; also: top concentration of the series differs between compounds; nearly all actives have a fitted effect of over 30% in size)
Outline: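 Viability of CHO-K1 (wild type) cells after 3 hr compound exposure was measured by CellTiter-Glo luminescence.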

[3] = qHTS RealTime-Glo MT Cell Viability Assay in HepG2 cells - 24 hour (AID 1224867); also: nearly all actives have a fitted effect of over 50% in size
Outline: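 qHTS, HepG2, 600 cells/well, RealTime-Glo (NanoLuc + prosubstrate) added with cells; 5 h preincubation; DMSO compound addition; 37 C; luminescence at 0/8/16/24/32/40 h.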

[4] = qHTS RealTime-Glo MT Cell Viability Assay in HEK293 cells - 32 hour (AID 1224868); also: nearly all actives have a fitted effect of over 50% in size; also: potency is read from the fitted curve at half-maximal effect; as to activity change, negative = cytotoxic: top concentration of the series differs between compounds
Outline: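 Assay medium contained NanoLuc luciferase plus cell-permeant prosubstrate, added with HEK293 cells at 600 cells/well. After 5 h at 37 C/5% CO2 compounds were added; plates stayed at 37 C for 40 h with serial luminescence reads.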

[5] = A CellTox Green Cytotoxicity Assay to monitor cytotoxicity in HEK293 cells - 0 hour (AID 1224869); also: nearly all actives have a fitted effect of over 50% in size
Outline: (§1)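 Real-time, in one plate: 600 HEK293 cells/well with dead-cell DNA dye, pinned compound after 5 h, 37 C incubation over 40 h; viable cells give no appreciable fluorescence.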

[6] = qHTS RealTime-Glo MT Cell Viability Assay in HepG2 cells - 40 hour (AID 1224870); also: nearly all actives have a fitted effect of over 50% in size
Outline: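 HepG2 cells mixed with RealTime-Glo MT reagents (NanoLuc plus cell-permeant prosubstrate) were seeded at 600 cells/well, incubated 5 h at 37 C/5% CO2, then pinned with compounds in DMSO; nonlytic luminescence tracked viability during 40 h treatment.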

[7] = A CellTox Green Cytotoxicity Assay to monitor cytotoxicity in HEK293 cells - 40 hour (AID 1224871); also: nearly all actives have a fitted effect of over 45% in size; also: potency is read from the fitted curve at half-maximal effect
Outline: as §1

[8] = qHTS assay to identify small molecule agonists of the hypoxia (HIF-1) signaling pathway (AID 1224846; active = well fitted activation curve with a large enough effect in the signal ratio in the repeat runs, not every such curve was filed as active; the % refers to the signal ratio)
Outline: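 ME-180 HRE-bla reporter cells; compounds in DMSO, 17 h at 37C; read-out beta-lactamase via CCF4-AM FRET.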

[9] = qHTS assay to identify small molecule antagonists of the estrogen related receptor (ERR) signaling pathway from Tox21 library (AID 1224848); also: nearly all actives have a fitted effect of over 50% in size
Outline: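 First, 2,000 ERR cells per well were plated and held 6 h at 37 C/5% CO2. Next, compounds in DMSO were pinned in and left 18 h at 37 C. Finally, ONE-Glo was added and luminescence read after 30 min at room temperature.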

[10] = qHTS assay to identify small molecule agonists of the estrogen related receptor (ERR) signaling pathway from Tox21 library (AID 1224849; calls by dose curve; also: nearly all actives have a fitted effect of over 15% in size); conditions: ERR reporter cell line, ONE-Glo luciferase, 18 h; at 92.4 µM (top of the series) unless noted
Outline: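 Luciferase activity in ERR pathway reporter cells served as the agonist readout; exposure lasted 18 h at 37 C, with ONE-Glo detection after 30 min at room temperature.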
% is scaled to controls: 0 for no effect and ±100 for the full control effect.

CCC(=O)OC1(c2ccccc2)CCN(C)CC1
inactive: outcome [1] | Potency [2] | Potency [3] | Potency [4] | outcome [5] | Potency [6] | Potency [7]

CCSC(=O)Cl
inactive: outcome [8] | Potency [2] | Potency [9] | activity change, positive = activation [10] 13.4% | Potency [3] | Potency [4] | outcome [5] | Potency [6] | Potency [7]

O=C(Cl)/C=C/C(=O)Cl
inactive: outcome [8] | Potency [2] | Potency [9] | activity change, positive = activation [10] -12% | Potency [3] | Potency [6] | Potency [7]

NCC1(CC(=O)O)CCCCC1
inactive: outcome [1] | Potency [2] | Potency [4] | outcome [5] | Potency [7]

CN(C)CCc1c[nH]c2cccc(OP(=O)(O)O)c12
inactive: outcome [1] | Potency [2] | Potency [3] | Potency [4] | outcome [5] | Potency [7]

Cc1ccc2cc(C)ccc2c1
inactive: outcome [8] | Potency [2] | Potency [9] | activity change, positive = activation [10] 0.0091% | Potency [3] | Potency [4] | outcome [5] | Potency [6] | Potency [7]

Cc1ccc(Cl)c(O)c1
inactive: outcome [8] | Potency [2] | Potency [9] | activity change, positive = activation [10] 6.81% [at 42.5 µM] | Potency [3] | Potency [4] | outcome [5] | Potency [6] | Potency [7]

C=C1CC[C@@]2(O)[C@H]3Cc4ccc(O)c5c4[C@@]2(CCN3CC2CC2)[C@H]1O5
inactive: outcome [1] | Potency [2] | Potency [9] | activity change, positive = activation [10] 8.21% [at 42.5 µM] | Potency [3] | Potency [6]

ClC(Cl)(Cl)Cl
inactive: outcome [8] | Potency [2] | Potency [9] | activity change, positive = activation [10] -3.58% | Potency [3] | Potency [4] | Potency [6] | Potency [7]

C#CCOC(=O)/C=C(C)/C=C/CC(C)CCCC(C)C (centres undefined)
inactive: outcome [8] | Potency [2] | Potency [9] | activity change, positive = activation [10] 0.281% | Potency [3] | outcome [5] | Potency [6] | Potency [7]

CCCN1CCC[C@@H]2Cc3nc(N)ncc3C[C@H]21
inactive: outcome [1] | Potency [2] | Potency [9] | activity change, positive = activation [10] 3.55% [at 42.5 µM] | Potency [3] | Potency [4] | Potency [6]
active: Potency [7] 16.9 µM

C(COCC1CO1)OCC1CO1 (centres undefined)
inactive: outcome [8] | Potency [2] | Potency [9] | activity change, positive = activation [10] 0.301% | Potency [3] | outcome [5] | Potency [7]

CCN[C@@H](C)Cc1ccccc1
inactive: outcome [1] | Potency [2] | Potency [9] | activity change, positive = activation [10] 9.72% | Potency [3] | Potency [4] | outcome [5] | Potency [7]

O=P(O)(O)c1ccccc1
inactive: outcome [1] | Potency [2] | Potency [3] | Potency [4] | outcome [5] | Potency [6] | Potency [7]

CC1N=C(N)OC1c1ccccc1 (centres undefined)
inactive: outcome [1] | Potency [2] | Potency [3] | Potency [4] | outcome [5] | Potency [7]

CC(=O)OCC1=C(C(=O)O)N2C(=O)[C@@H](N)[C@H]2SC1
inactive: activation (H2AX phosphorylation) [1] 0.102% [at 31.6 µM] | activity change, negative = cytotoxicity [2] 3.73% [at 31.6 µM] | activity, negative = inhibition [9] 15.1% [at 19 µM] | activity change, positive = activation [10] 9.57% [at 19 µM] | activity change, negative = cytotoxic [4] 19.8% [at 15.8 µM] | cytotoxicity [5] 1.32% [at 15.8 µM] | activity change, negative = cytotoxic [6] 3.09% [at 15.8 µM] | cytotoxicity increase [7] -4.55% [at 15.8 µM]

CC(Cc1ccccc1)NCCn1cnc2c1c(=O)n(C)c(=O)n2C (centres undefined)
inactive: outcome [8] | Potency [2] | Potency [9] | activity change, positive = activation [10] -15.8% | outcome [5] | Potency [6] | Potency [7]
active: Potency [4] 21.6 µM

COC1=CC(=O)O[C@@H](/C=C/c2ccccc2)C1
inactive: outcome [1] | Potency [2] | Potency [9] | activity change, positive = activation [10] 12.9% | Potency [3] | Potency [4] | Potency [6] | Potency [7]

C=CC(=O)OCCN(C)C
inactive: outcome [8] | Potency [2] | Potency [9] | activity change, positive = activation [10] 3.26% | Potency [3] | outcome [5] | Potency [7]

N[C@@H]1C[C@H]1c1ccccc1
inactive: outcome [1] | Potency [2] | Potency [4] | outcome [5] | Potency [6] | Potency [7]

COc1ccc(CN2CCNCC2)c(OC)c1OC
inactive: outcome [1] | Potency [2] | Potency [9] | activity change, positive = activation [10] -10% [at 42.5 µM] | Potency [3] | Potency [4] | Potency [6] | Potency [7]

Cl/C=C/CCl
inactive: outcome [8] | Potency [2] | Potency [9] | activity change, positive = activation [10] 5.39% | Potency [3] | Potency [4] | outcome [5] | Potency [6] | Potency [7]

CCCN1CCC[C@@H]2Cc3[nH]ncc3C[C@H]21
inactive: outcome [1] | Potency [2] | Potency [9] | activity change, positive = activation [10] 0.879% [at 42.5 µM] | outcome [5] | Potency [6] | Potency [7]

C[C@H](N)C(=O)c1ccccc1
inactive: outcome [1] | Potency [2] | Potency [3] | Potency [4] | Potency [7]

CC1NCCOC1c1ccccc1 (centres undefined)
inactive: outcome [8] | Potency [2] | Potency [9] | activity change, positive = activation [10] 0.163% [at 42.5 µM] | Potency [3] | Potency [4] | Potency [6] | Potency [7]

COC(=O)[C@@H](N)CCCN/C(N)=N/[N+](=O)[O-]
inactive: outcome [1] | Potency [2] | Potency [3] | Potency [4] | outcome [5] | Potency [6] | Potency [7]

O=[N+]([O-])c1cccc(CCl)c1
inactive: outcome [8] | Potency [2] | Potency [9] | activity change, positive = activation [10] -0.166% | Potency [4] | outcome [5] | Potency [6] | Potency [7]
